# Test results taken from PubChem BioAssay (EPA / NIEHS).
# Records with an inconclusive call do not appear. Where a structure was tested more than once in an assay, its records may differ in their call. Calls of active or inactive are those of the source. How the source made its calls: active means hit-call score of the fitted dose curve at least 0.9, where 1 is the maximum; inconclusive means response in the unintended direction; inactive means score below 0.9.
# Experiments:
# [1] = TAMU_PeakParms_SingleDonor1434_Asystole: Texas A&M University (TAMU) 1.5-hr Human Induced Pluripotent Stem Cell (iPSC)-derived Cardiomyocytes Calcium (Ca+2) Flux Assay for Cardiotoxicity: Asystole (quiescence of beating) (AID 2284328)
# In short: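 Donor 1434 iPSC-cardiomyocytes exposed 90 min at 37C, 5% CO2, to 0.2, 1, 10 and 100 uM in 0.5% DMSO. Ca2+ dye fluorescence gave average peak frequency; POD is EC95, a 95% beat-rate drop versus controls.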
# [2] = IUF_NPC1_cytotoxicity_72hr: Cytotoxicity Assessment at 72 hours in the Leibniz Research Institute for Environmental Medicine (IUF) Neural Progenitor Cell Proliferation Assay (NPC1) (AID 2284332);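 further: rising LDH signal means more cytotoxicity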
# In short: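 Spheres of primary human neural progenitors are plated one per well on day 0 in growth-factor medium and dosed at once. After three days at 37C, supernatant LDH is measured fluorimetrically via resazurin reduction.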
# SERPINA7 (gene 6906) = assay: CCTE_GLTED_hTBG: CCTE's human Thyroxine-binding Globulin (TBG) Inhibition Assay, Great Lakes Toxicology and Ecology Division (GLTED) Lab (AID 2284343);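 further: active chemicals lower fluorescence versus DMSO baseline by displacing probe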
# In short: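 hTBG + test chem, 2 h; ANSA probe displacement; fluorescence readout ex380/em475; DMSO = neg ctrl/baseline; cell-free.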
# [3] = VALA_TUBIPS_Antagonist_CellCount: Viability Assessment in the VALA Sciences human iPS-derived Endothelial Tubule Formation (TUBIPS) Antagonism Assay (AID 2284335)
# [4] = VALA_MIGHUV1_ScratchOnly_WoundArea: VALA Sciences human Umbilical Vein Endothelial Cell Migration (MIGHUV) Assay, Area of Scratch Wound Inhibited Recovery (AID 2284336)
# In short: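 HUVEC monolayers (9000 cells/well) were scratched after 24 h, dosed within 30 min (six concentrations, triplicate, 0.1% DMSO), allowed 24 h recovery, then fixed. Hoechst-stained nuclei in the wound imaged; cytochalasin D as reference.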
# [5] = VALA_TUBHUV_Agonist_TubuleLength: VALA Sciences human Umbilical Vein Endothelial Tubule Formation (TUBHUV) Agonism Assay (AID 2284337)
# In short: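 HUVEC co-cultured with fibroblasts (1:3) 3 days in 10 ng/ml VEGF, then 3 days with compound plus VEGF; 0.1 % DMSO neutral control. Fixed, nuclear and CD31 stained; tubule length by fluorescence imaging.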
# [6] = CCTE_Mundy_HCI_iCellGluta_NOG_NeuronCount: CCTE's Neurite Outgrowth Assay in iCellGluta cells for Neuron Count, Mundy Lab (AID 2284340);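 further: cells fixed about 48 h after compound addition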
# Protocol: (§1) CCTE_Mundy_HCI_iCellGluta_NOG is a multiplexed, cell-based-readout assay that uses iCell GlutaNeurons from FUJIFILM Cellular Dynamics, Inc. (FCDI), human glutamatergic enriched neurons derived from induced pluripotent stem (iPS) cells, with measurements taken at 50.33 hours after chemical dosing in a microplate: 96-well plate.CCTE_Mundy_HCI_iCellGluta_NOG_NeuronCount is one of four components of the CCTE_Mundy_HCI_iCellGluta_NOG assay. It measures cell viability related to number of neurons using High Content Imaging of fluorescently labelled markers.Data from the assay component CCTE_Mundy_HCI_iCellGluta_NOG_NeuronCount was analyzed at the endpoint CCTE_Mundy_HCI_iCellGluta_NOG_NeuronCount in the positive analysis fitting direction relative to DMSO as the negative control and baseline of activity. Using a type of viability reporter, loss-of-signal activity can be used to understand developmental effects.
# (§2) Exposure starts 2 hours post-plating by adding 10 ul of the working solution to 90 ul of media in the wells for a 1/10 dilution. Forty-eight hours after chemical treatment cells are fixed by direct addition of 100 ul of warm (37C) Dulbecco's phosphate buffered saline (DPBS) fixative solution containing 8% paraformaldehyde, 8% sucrose, and 0.1% of 3 mg/ml Hoechst 33342 into each well. Primary antibodies are prepared by dilution in Immunocytochemical Staining Buffer (ISB), 10X Dulbecco's PBS, 0.1% Saponin, 5% Bovine Serum Albumin, 0.5% NaN3 (Sodium Azide) and betaIII-tubulin (rabbit anti-betaIII-tubulin, 1:800) followed by Alexa Fluor-488 secondary (1:500) to label neuronal cell bodies and neurites. A Cellomics ArrayScan VTi HCS Reader is used for automated image acquisition and analysis of neurite outgrowth.
# [7] = CCTE_Mundy_HCI_iCellGluta_NOG_NeuriteCount: CCTE's Neurite Outgrowth Assay in iCellGluta cells for Neurite Count, Mundy Lab (AID 2284342);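 further: chemical exposure about 48 hours starting 2 hours after plating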
# Protocol: as §1, with “96-well plate.CCTE_Mundy_HCI_iCellGluta_NOG_NeuriteCount” for “96-well plate.CCTE_Mundy_HCI_iCellGluta_NOG_NeuronCount”, “measures neurite outgrowth” for “measures cell viability”, “of neurites” for “of neurons”, “component CCTE_Mundy_HCI_iCellGluta_NOG_NeuriteCount” for “component CCTE_Mundy_HCI_iCellGluta_NOG_NeuronCount”, “endpoint CCTE_Mundy_HCI_iCellGluta_NOG_NeuriteCount” for “endpoint CCTE_Mundy_HCI_iCellGluta_NOG_NeuronCount”, “of morphology” for “of viability”
# as §2
# [8] = VALA_TUBIPS_Agonist_CellCount: Viability Assessment in the VALA Sciences human iPS-derived Endothelial Tubule Formation (TUBIPS) Agonism Assay (AID 2284338)
# [9] = VALA_MIGHUV1_ScratchOnly_CellCount: Viability Assessment in the VALA Sciences human Umbilical Vein Endothelial Cell Migration (MIGHUV) Assay, Scratch Wound Inhibited Recovery (AID 2284327)
# In short: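 HUVEC scratched after 24 h culture, chemical added within 30 min at 6 concentrations in triplicate (0.1% DMSO vehicle). After 24 h recovery, fixed cells were counted by Hoechst nuclear imaging in the wound area.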
smiles,measurement,setting,value
ClC1=C(Cl)[C@]2(Cl)[C@H]3[C@H]([C@@H]4C=C[C@H]3C4)[C@@]1(Cl)C2(Cl)Cl,outcome,[1],inactive
CC(C)(C)C(O)(CCc1ccc(Cl)cc1)Cn1cncn1 (stereo not given),outcome,[1],inactive
same,outcome,[2],inactive
same,AC50,SERPINA7 (gene 6906),26.9 µM (active)
O=P(OCCCl)(OCCCl)OCCCl,outcome,[2],inactive
same,outcome,[3],inactive
same,outcome,[4],inactive
same,outcome,[5],inactive
CC(C)COC(=O)c1ccccc1C(=O)OCC(C)C,outcome,[6],inactive
same,outcome,[7],inactive
same,AC50,SERPINA7 (gene 6906),16.1 µM (active)
CCC[CH2][Sn]([Cl])([CH2]CCC)[CH2]CCC,AC50,[2],0.637 µM (active)
same,AC50,[6],0.257 µM (active)
same,AC50,[7],0.183 µM (active)
COC(=O)Nc1nc2ccccc2[nH]1,outcome,[2],inactive
same,outcome,[6],inactive
same,outcome,[7],inactive
Oc1ccc2ccc3cccc4ccc1c2c34,outcome,[3],inactive
same,outcome,[5],inactive
same,outcome,[8],inactive
O=C(Nc1ccccc1)c1ccccc1I,AC50,SERPINA7 (gene 6906),15.7 µM (active)
CCCCCCCCn1sccc1=O,outcome,[1],inactive
Nc1ccc(Oc2ccc(N)cc2)cc1,AC50,SERPINA7 (gene 6906),25.3 µM (active)
Nc1ccc([N+](=O)[O-])cc1,AC50,SERPINA7 (gene 6906),41.4 µM (active)
CS(=O)(=O)NC(=O)c1cc(Oc2ccc(C(F)(F)F)cc2Cl)ccc1[N+](=O)[O-],AC50,SERPINA7 (gene 6906),16.1 µM (active)
Nc1cc(Cl)cc(C(=O)O)c1Cl,outcome,SERPINA7 (gene 6906),inactive
OCCOCCO,outcome,[2],inactive
CNC(=O)Oc1cccc2c1OC(C)(C)C2,outcome,[2],inactive
same,outcome,[6],inactive
same,outcome,[7],inactive
CO[C@@H]1[C@H](OC(=O)NC(=O)CCl)CC[C@]2(CO2)[C@H]1[C@@]1(C)O[C@@H]1CC=C(C)C,outcome,[9],inactive
same,outcome,[3],inactive
same,outcome,[4],inactive
same,outcome,[5],inactive
same,AC50,[8],0.168 µM (active)
same,outcome,[8],inactive
CCCCCOC(=O)c1ccccc1C(=O)OCCCCC,AC50,SERPINA7 (gene 6906),7.46 µM (active)
c1ccc(N=Nc2ccccc2)cc1,outcome,[1],inactive
same,AC50,SERPINA7 (gene 6906),50 µM (active)
Brc1ccc(Oc2ccccc2)cc1,AC50,SERPINA7 (gene 6906),45.4 µM (active)
[Cl-].[Cl-].[Hg+2],AC50,SERPINA7 (gene 6906),27.6 µM (active)
Clc1ccc(C(c2ccc(Cl)cc2)C(Cl)(Cl)Cl)cc1,outcome,[1],inactive
Cc1cc(N=Nc2ccccc2C)ccc1N,AC50,SERPINA7 (gene 6906),4.38 µM (active)
COP(=S)(OC)SCN1C(=O)c2ccccc2C1=O,outcome,[2],inactive
same,AC50,[6],80.7 µM (active)
same,AC50,[7],83.8 µM (active)
same,AC50,SERPINA7 (gene 6906),37.5 µM (active)
CN(C)[C@@H]1C(=O)C(C(N)=O)=C(O)[C@@]2(O)C(=O)C3=C(O)c4c(O)cccc4[C@@](C)(O)[C@H]3C[C@@H]12,outcome,[6],inactive
same,outcome,[7],inactive
[O-][Cl+]O,outcome,[2],inactive
same,outcome,[6],inactive
same,outcome,[7],inactive
Clc1ccc(Cl)c(Cl)c1,outcome,[4],inactive
CCCCOC(=O)c1ccccc1C(=O)OCc1ccccc1,outcome,[2],inactive
same,outcome,[6],inactive
same,outcome,[7],inactive
same,AC50,SERPINA7 (gene 6906),2.23 µM (active)
c1ccc(NNc2ccccc2)cc1,AC50,SERPINA7 (gene 6906),39.1 µM (active)
O=[N+]([O-])c1ccc(Oc2ccc(Cl)cc2Cl)cc1,AC50,SERPINA7 (gene 6906),5.39 µM (active)
Nc1ccc(N=Nc2ccccc2)cc1,AC50,SERPINA7 (gene 6906),20.9 µM (active)
